Molecules are shown by their SMILES. About 83,000 compounds went through this panel and 20% of them were active in at least one assay; those are over-represented in the sample as a whole.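 Method: cells in 96-well plates; compound added at one concentration; 48 h incubation; percent growth measured; values under 10 scored active.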 Unmarked numbers belong to inactive results. Calls of active or inactive are those of the source.

The test system of one assay is U251 CNS. The assay is described as follows: NCI-60 one-dose screen, 48 h (100 = growth as untreated, 0 = no growth, -100 = all killed). As to conditions: 10 µM unless noted.
With `O=C1CSC(c2cn(-c3ccccc3)nc2-c2ccc(Cl)cc2)N1c1ccccc1` (stereo not drawn), the growth was 106%.

For `COc1ccc(-c2c3c(cn2Cc2cccc(OC)c2)-c2oncc2CCC3)cc1`, the growth is 93.2%.

`C#C[C@]1(O)CC[C@H]2[C@@H]3CC=C4c5sc(Nc6ccc(C)cn6)nc5CC[C@]4(C)[C@H]3CC[C@@]21C`: the growth was -1.79% (active). Same read-out and setting: the result for `CCCCCCOC(=O)c1cc(-c2ccc(F)cc2)nc2ccccc12` reads 101%. Same read-out and setting: in the case of `CN1CCN(c2ccc(Nc3nc(NCCNS(=O)(=O)c4ccccc4)c4sccc4n3)cc2)CC1` it was 103%; in that of `CN1CCN(Cc2ccc(NC(=O)c3cncc(C#Cc4cnc5ccc(O[C@@H]6CCOC6)nn45)c3)cc2C(F)(F)F)CC1`, -72.9% (active); in that of `CC(C)(C)Nc1nc2c(OCCc3ccccc3)cccn2c1-c1ccc([N+](=O)[O-])cc1`, 62.6%. Regarding `N#Cc1c(-c2cccs2)cc(-c2cnccn2)nc1SCC(=O)N/N=C/c1ccc(Cl)cc1`, the growth is 100%. As for `CN(C)CCCOc1ccc(C(=C(c2ccccc2)C2CCCC2)c2ccc(OCCCN(C)C)cc2)cc1`, the growth is -74.4% (active).

For the compound `N#Cc1nc(-c2ccc(Cl)cc2)oc1N1CCC(S(=O)(=O)N2CCOCC2)CC1`, the growth was 102%. Still for that read-out and setting: the result for `CC(=O)C1=C(C)NC(NNc2ccccc2)=NC1c1ccc([N+](=O)[O-])cc1` (stereo not drawn) reads 93.1%; that for `COC(=O)c1ccc(NC2=C(Cl)C(=O)C(C)=C(C)C2=O)cc1`, 59.4%. Regarding `C=C(C=O)[C@@H]1CC[C@]2(C(=O)O)CC[C@]3(C)C(CC[C@@H]4[C@@](C)(CCC#N)[C@H](C(=C)C=O)CC[C@]43C)[C@@H]12` (stereo partly drawn), the growth is 5.39% (active). On the same count and under the same terms, in the case of `CCOC(=O)C1=C(C)NC(C)=C(C(=O)OC(C)C)C1c1cccc(C#N)c1` (stereo not drawn) it was 100%. Take `CC1(C)CC[C@]23CC[C@]4(C)[C@H](CC[C@@H]5[C@@]6(C)CC[C@H](NCO)C(C)(C)[C@@H]6CC[C@]54C)[C@H]2[C@H]1OC3`: the growth is 1.32% (active). With `COc1ccc(C(=NNS(=O)(=O)c2ccc(C)cc2)c2ccccc2)cc1OC`, the growth was 96.1%.

Take `COc1cccc2c1C=CC1(O2)Oc2cccc(OC)c2C=C1C` (stereo not drawn): the growth was 16.8%. As for `Cc1csc(/N=C(N)/N=C(\N)c2cccnc2)n1`, the growth was 76.5%. On the same count and under the same terms, in the case of `Cc1ccc(/C=N/Nc2nc(Nc3ccccc3)nc(Nc3ccc(S(N)(=O)=O)cc3)n2)cc1` it was 62.6%.

On to `CCCC[n+]1ccc(SCC(=O)n2ccc3ccccc32)c2ccccc21`, for which the growth was 89.3%.

On to `O=[N+]([O-])c1ccc(NC(=S)NNC(=S)Nc2ccc(Br)cc2)cc1`, for which the growth is 88.4%. Same read-out and setting: in the case of `CCOP(=O)(OCC)OC[C@]12CCC(C)(C)CC1C1=CC[C@@H]3[C@@]4(C)CCCNC(C)(C)[C@@H]4CC[C@@]3(C)[C@]1(C)CC2` (stereo partly drawn) it was 56.3%; in that of `CNC(=O)Nc1ccc(Nc2cc(-c3ccc(-n4cccn4)cc3)[nH]n2)c(C)c1`, 106%. Same read-out and setting: in the case of `O=C(CCCCCCNC(=O)c1csc(Br)n1)NO` it was 49.3%. Take `NS(=O)(=O)c1ccc(Nc2nc(N/N=C/c3ccc4c(c3)OCO4)nc(Nc3ccccc3)n2)cc1`: the growth is 55.4%. With `CCc1cc2c(cc1Cl)nc1c(=O)[nH]c(=O)nc-1n2CCOCC(C)C`, the growth is 73.9%. On to `COc1cc(C(=O)c2cc(C(C)=O)c3cccc(C)n23)cc(OC)c1OC`, for which the growth is 30.9%. Take `Nc1ncc(-c2ccc3ncnc(NCc4ccccc4)c3c2)cn1`: the growth was 64.1%.

In the case of `COc1ccc2c(c1)c(-c1nn3cc(-c4ccncc4)nc3s1)cn2C`, the growth is 83%.

Another assay relates to PC-3 prostate. The description is as above. As to conditions: 10 µM unless noted.
As for `C#C[C@]1(O)CC[C@H]2[C@@H]3CC=C4c5sc(N(C)c6ccccc6)nc5CC[C@]4(C)[C@H]3CC[C@@]21C`, the growth was 59.1%.

On to `CC(=O)c1c([Si](C)(C)C)c2cc(C#N)ccn2c1C(=O)c1ccc(Br)cc1`, for which the growth is 76%. On to `O=C(CSc1nc2ccccc2c(=O)n1-c1ccc(Cl)c(Cl)c1)Nc1ccc(S(=O)(=O)Nc2ccc(Cl)nn2)cc1`, for which the growth is 92.3%.

For `C#CCN(C)CCCOc1ccc(NCc2ccc(/C=C/C(=O)NO)cc2)cc1Cl`, the growth was 19%. With `O=C(NNc1nc2cc(F)cc(F)c2n2cccc12)c1cccnn1`, the growth was 30.7%.

Turning to `COc1ccc(/C(=N\NC(N)=S)c2ccc(Cl)cc2)cc1OC`, the growth was 36.4%. With `COc1ccc(-c2c(C(N)=O)c(N)n(Cc3nc4ccccc4[nH]3)c(=O)c2C#N)c(OC)c1`, the growth is 97.4%. Regarding `Cc1cc(Br)ccc1-n1cc(C#N)c(N)c1C(=O)c1ccc(Br)cc1`, the growth was 103%. Same read-out and setting: in the case of `CN1CCN(Cc2ccc(NC(=O)c3cncc(C#Cc4cnc(N)nc4)c3)cc2C(F)(F)F)CC1` it was 35.1%; in that of `CCOC(=O)c1c(NC(=O)c2ccc(C(F)(F)F)cc2)sc2c3c(ccc12)OCN(C)C3`, 65.3%. The same measure, in the same setting: the result for `O=C1CSC(c2cn(-c3ccccc3)nc2-c2ccc(Cl)cc2)N1c1ccccc1` (stereo not drawn) reads 99.7%.

Consider `COc1ccc(-c2c3c(cn2Cc2cccc(OC)c2)-c2oncc2CCC3)cc1`, for which the growth is 85.4%. `C#C[C@]1(O)CC[C@H]2[C@@H]3CC=C4c5sc(Nc6ccc(C)cn6)nc5CC[C@]4(C)[C@H]3CC[C@@]21C`: the growth was -27.3% (active). On to `CCCCCCOC(=O)c1cc(-c2ccc(F)cc2)nc2ccccc12`, for which the growth was 94.2%. For the compound `CN1CCN(c2ccc(Nc3nc(NCCNS(=O)(=O)c4ccccc4)c4sccc4n3)cc2)CC1`, the growth was 95.4%.

As for `CN1CCN(Cc2ccc(NC(=O)c3cncc(C#Cc4cnc5ccc(O[C@@H]6CCOC6)nn45)c3)cc2C(F)(F)F)CC1`, the growth is -40.4% (active). For the compound `CC(C)(C)Nc1nc2c(OCCc3ccccc3)cccn2c1-c1ccc([N+](=O)[O-])cc1`, the growth is 49.1%. For `N#Cc1c(-c2cccs2)cc(-c2cnccn2)nc1SCC(=O)N/N=C/c1ccc(Cl)cc1`, the growth is 93.9%. Same read-out and setting: the result for `CN(C)CCCOc1ccc(C(=C(c2ccccc2)C2CCCC2)c2ccc(OCCCN(C)C)cc2)cc1` reads -65.5% (active); that for `N#Cc1nc(-c2ccc(Cl)cc2)oc1N1CCC(S(=O)(=O)N2CCOCC2)CC1`, 95.4%; that for `CC(=O)C1=C(C)NC(NNc2ccccc2)=NC1c1ccc([N+](=O)[O-])cc1` (stereo not drawn), 79.3%. Regarding `COC(=O)c1ccc(NC2=C(Cl)C(=O)C(C)=C(C)C2=O)cc1`, the growth was 36.6%. Still for that read-out and setting: the result for `C=C(C=O)[C@@H]1CC[C@]2(C(=O)O)CC[C@]3(C)C(CC[C@@H]4[C@@](C)(CCC#N)[C@H](C(=C)C=O)CC[C@]43C)[C@@H]12` (stereo partly drawn) reads 30.3%. With `CCOC(=O)C1=C(C)NC(C)=C(C(=O)OC(C)C)C1c1cccc(C#N)c1` (stereo not drawn), the growth is 87.2%. In the case of `CC1(C)CC[C@]23CC[C@]4(C)[C@H](CC[C@@H]5[C@@]6(C)CC[C@H](NCO)C(C)(C)[C@@H]6CC[C@]54C)[C@H]2[C@H]1OC3`, the growth was 75%. Still for that read-out and setting: in the case of `COc1ccc(C(=NNS(=O)(=O)c2ccc(C)cc2)c2ccccc2)cc1OC` it was 93%; in that of `COc1cccc2c1C=CC1(O2)Oc2cccc(OC)c2C=C1C` (stereo not drawn), 31.4%; in that of `Cc1csc(/N=C(N)/N=C(\N)c2cccnc2)n1`, 69.2%.

As for `Cc1ccc(/C=N/Nc2nc(Nc3ccccc3)nc(Nc3ccc(S(N)(=O)=O)cc3)n2)cc1`, the growth is 66.8%. The same measure, in the same setting: in the case of `CCCC[n+]1ccc(SCC(=O)n2ccc3ccccc32)c2ccccc21` it was 90.9%; in that of `O=[N+]([O-])c1ccc(NC(=S)NNC(=S)Nc2ccc(Br)cc2)cc1`, 75.3%; in that of `CCOP(=O)(OCC)OC[C@]12CCC(C)(C)CC1C1=CC[C@@H]3[C@@]4(C)CCCNC(C)(C)[C@@H]4CC[C@@]3(C)[C@]1(C)CC2` (stereo partly drawn), 51.3%.

As for `CNC(=O)Nc1ccc(Nc2cc(-c3ccc(-n4cccn4)cc3)[nH]n2)c(C)c1`, the growth is 107%. `O=C(CCCCCCNC(=O)c1csc(Br)n1)NO`: the growth is 47.4%. The same measure, in the same setting: in the case of `NS(=O)(=O)c1ccc(Nc2nc(N/N=C/c3ccc4c(c3)OCO4)nc(Nc3ccccc3)n2)cc1` it was 59.1%; in that of `CCc1cc2c(cc1Cl)nc1c(=O)[nH]c(=O)nc-1n2CCOCC(C)C`, 68.9%; in that of `COc1cc(C(=O)c2cc(C(C)=O)c3cccc(C)n23)cc(OC)c1OC`, 55.7%.

As for `Nc1ncc(-c2ccc3ncnc(NCc4ccccc4)c3c2)cn1`, the growth is 34.7%. On the same count and under the same terms, in the case of `COc1ccc2c(c1)c(-c1nn3cc(-c4ccncc4)nc3s1)cn2C` it was 71.2%.

The record behind these values is PubChem BioAssay (NCI).
